Assay results published in PubChem BioAssay (Tox21).
Several values for one entry are separate records, joined by “and”; a condition that tells them apart may be missing. Equal entries are not always repeated. Results filed as inconclusive are left out. Some structures have more than one record in an assay (separate samples or runs), and their calls can disagree. Activity calls are given as the source filed them. Unless noted, calls follow the shape of the dose curve; as a rule, active = well fitted curve in the direction sought with a large enough effect in the repeat runs; inconclusive = weak or mixed curves; inactive = no such curve, though single readings can be large; an effect the other way counts as inactive or inconclusive.

Experiments:
[1] = qHTS assay to identify small molecule agonists of the RXR signaling pathway - cell viability counter screen (AID 1159529); also: nearly all actives have a fitted effect of over 50% in size; also: potency is read from the fitted curve at half-maximal effect
Method in brief: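 Same-well viability check after the LiveBLAzer FRET read: CellTiter-Glo added, luminescence measured after 30 min at room temperature. Reporter HEK 293T cells had been treated with compounds for 16 hr following a 5 hr preincubation.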

[2] = qHTS assay to identify small molecule antagonists of the retinoid acid receptor (RAR) signaling pathway - cell viability counter screen (AID 1159551); also: nearly all actives have a fitted effect of over 35% in size; also: potency is read from the fitted curve at half-maximal effect
Method in brief: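 Following overnight attachment, C3RL4 reporter cells received DMSO-dissolved compounds and then retinol (1 uM final). Six hours later at 37 C, ATP content was measured by CellTiter-Glo luminescence.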

[3] = qHTS assay to identify small molecule antagonists of the retinoic acid receptor (RAR) signaling pathway (AID 1159552; also: nearly all actives have a fitted effect of over 50% in size; also: potency is read from the fitted curve at half-maximal effect)
Method in brief: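 Readout: luciferase luminescence, 30 min post-reagent at RT. Setup: C3RL4 RARE reporter cells, compounds plus retinol 1 uM final, 6 hr incubation at 37 C and 5% CO2.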

[4] = qHTS assay to identify small molecule antagonists of the estrogen related receptor (ERR) signaling pathway from Tox21 library - cell viability counter screen (AID 1224834); also: nearly all actives have a fitted effect of over 30% in size; also: potency is read from the fitted curve at half-maximal effect
Method in brief: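 Viability readout (CellTiter-Fluor fluorescence, 30 min at 37 C) multiplexed with the ERR assay; cells treated 17.5 h at 37 C with compounds delivered in DMSO.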

[5] = qHTS assay to identify small molecule agonists of the constitutive androstane receptor (CAR) signaling pathway - cell viability counter screen (AID 1224836); also: nearly all actives have a fitted effect of over 45% in size; also: potency is read from the fitted curve at half-maximal effect
Method in brief: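 Compound titrations (15 concentrations) went onto HepG2-CYP2B6-hCAR cells 4 h after seeding, alongside PK11195 at a final 0.75 uM; a 23 h, 37 C/5% CO2 incubation preceded CellTiter-Fluor viability measurement.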

[6] = qHTS assay to identify small molecule antagonists of the constitutive androstane receptor (CAR) signaling pathway - cell viability counter screen (AID 1224837); also: nearly all actives have a fitted effect of over 45% in size; also: potency is read from the fitted curve at half-maximal effect
Method in brief: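 Fluorescence from CellTiter-Fluor served as the viability signal. Human hepatoma HepG2 cells stably bearing hCAR and CYP2B6-2.2kb received compound plus CITCO (50 nM final) for 23 hr.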

[7] = biological target: Nuclear receptor subfamily 1 group I member 3 (Homo sapiens) (UniProt Q14994); test: qHTS assay to identify small molecule antagonists of the constitutive androstane receptor (CAR) signaling pathway (AID 1224838);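 also: HepG2 cells stably expressing hCAR with CYP2B6 luciferase reporter stimulated by CITCO; nearly all actives have a fitted effect of over 40% in size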; also: potency is read from the fitted curve at half-maximal effect
Method in brief: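 Quantitative HTS in double-stable HepG2-CYP2B6-hCAR cells. After 4 h plating, cells get compound (15 concentrations) and CITCO at 50 nM final, incubate 24 h at 37 C, then ONE-Glo luminescence is read.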

[8] = biological target: Nuclear receptor subfamily 1 group I member 3 (Homo sapiens) (UniProt Q14994); test: qHTS assay to identify small molecule agonists of the constitutive androstane receptor (CAR) signaling pathway (AID 1224839); also: nearly all actives have a fitted effect of over 15% in size; also: potency is read from the fitted curve at half-maximal effect;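 as to activation: HepG2 cells stably carrying human CAR and a CYP2B6 luciferase reporter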
Method in brief: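 In this screen, CAR-driven CYP2B6 promoter activity is measured by luminescence in HepG2-CYP2B6-hCAR cells after 24 h with test compounds and 0.75 uM PK11195 (final concentration).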

[9] = qHTS assay to identify small molecule antagonists of the estrogen related receptor signaling pathway with the pleiotropic PPARgamma coactivator (PGC) from Tox21 10K library (AID 1224841; call rule not given here; also: actives are mostly falling curves and most rising ones were filed inactive; nearly all actives have a fitted effect of over 50% in size; also: potency is read from the fitted curve at half-maximal effect)
Method in brief: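 Compound exposure ran 18 hours at 37 C in PGC/ERR cells (2,000/well) that had first rested 6 hours in a 37 C/5% CO2 incubator. Luciferase activity was then detected with One-Glo after a 30-minute room-temperature step.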

[10] = qHTS assay to identify small molecule agonists of the estrogen related receptor signaling pathway with the pleiotropic PPARgamma coactivator (PGC) from Tox21 10K library (AID 1224842); also: nearly all actives have a fitted effect of over 15% in size; also: potency is read from the fitted curve at half-maximal effect
Method in brief: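 PGC/ERR reporter cells (NTP line) were seeded 2,000 per well, rested 6 h at 37 C/5% CO2, then pin-dosed with compounds in DMSO for 18 h at 37 C; luciferase read by One-Glo luminescence after 30 min at room temperature.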

[11] = qHTS assay to identify small molecule agonists of the retinoic acid receptor (RAR) signaling pathway (AID 1159553); conditions: C3RL4 RARE luciferase reporter, agonist, 6 h; activation: at 73.3 µM (top of the series) unless noted
Method in brief: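 Cell line C3RL4, RARE luciferase reporter. Treatment: compounds in DMSO, 6 hr, 37 C, 5% CO2, after overnight plating. Detection: luminescence, 30 min RT after reagent.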

[12] = biological target: Luciferin 4-monooxygenase (Photinus pyralis) (UniProt P08659); test: qHTS assay to identify small molecule inhibitors of firefly luciferase (AID 1224835); also: nearly all actives have a fitted effect of over 25% in size; also: potency is read from the fitted curve at half-maximal effect
Method in brief: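 Quantitative HTS format; KM concentrations of both substrates. Purified P. pyralis FLuc activity quantified from luminescence images.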

[13] = qHTS assay to identify small molecule antagonists of the estrogen related receptor signaling pathway with the pleiotropic PPARgamma coactivator (PGC) from Tox21 10K library - cell viability counter screen (AID 1224840; active = well fitted cell-killing curve with a large enough effect in the repeat runs, not every such curve was filed as active; also: nearly all actives have a fitted effect of over 40% in size; also: potency is read from the fitted curve at half-maximal effect)
Method in brief: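 Compounds in DMSO, alongside positive and negative controls, were pinned onto PGC/ERR cells (2,000 per well). Exposure lasted 17.5 hours at 37 C, followed by a 30-minute CellTiter-Fluor incubation and fluorescence reading.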

[14] = biological target: Thyrotropin receptor (Homo sapiens) (UniProt P16473); test: qHTS assay to identify small molecule agonists of the thyroid stimulating hormone receptor (TSHR) signaling pathway (AID 1224843; calls by dose curve; also: nearly all actives have a fitted effect of over 45% in size; also: potency is read from the fitted curve at half-maximal effect)
Method in brief: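 Cell line HEK293 with TSHR; density 800/well. Exposure 30 min RT. Readout HTRF cAMP (cAMP-d2/anti-cAMP-cryptate), 1 h RT before reading.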

[15] = qHTS assay to identify small molecule antagonists of the estrogen related receptor (ERR) signaling pathway - cell viability counter screen (AID 1224818);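 also: viability measured after 17.5 h of compound exposure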
Method in brief: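 Here, ERR cells are plated at 2,000 cells per well, allowed 6 h to attach, and treated with compounds in DMSO for 17.5 h at 37 C. CellTiter-Fluor is then added and fluorescence read after 30 min.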

[16] = qHTS assay to identify small molecule antagonists of the estrogen related receptor signaling pathway with the pleiotropic PPARgamma coactivator (PGC) cell viability counter screen (AID 1224822;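 also: viability read after 17.5 h compound exposure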)
Method in brief: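 qHTS format, DMSO compound stocks pin-transferred onto PGC/ERR cells 6 h after plating; 17.5 h exposure at 37 C, then CellTiter-Fluor fluorescence.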

[17] = qHTS assay to identify small molecule antagonists of the estrogen related receptor (ERR) signaling pathway (AID 1224819;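 also: luminescence from an ERR-driven luciferase reporter measured with One-Glo reagent; nearly all actives have a fitted effect of over 50% in size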)
Method in brief: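 LOPAC library screened for antagonism as reduced One-Glo luminescence in ERR reporter cells (2,000/well). Compounds were added after 6 h pre-incubation and left 18 h at 37C; reading followed a 30 min room-temperature reagent step.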

[18] = qHTS assay to identify small molecule agonists of the estrogen related receptor (ERR) signaling pathway (AID 1224820)
Method in brief: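 ERR reporter cell line (from NTP), 2,000 cells/well, incubated 6 h before compound addition, then 18 h at 37 C. Luminescence measured 30 min after One-Glo reagent at room temperature.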

[19] = test system: estrogen-related receptor alpha (ERRalpha) with PGC-1alpha coactivator, human; test: qHTS assay to identify small molecule antagonists of the estrogen related receptor signaling pathway with the pleiotropic PPARgamma coactivator (PGC) (AID 1224821; calls by dose curve)
Method in brief: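 PGC/ERR reporter cell line, plated 6 h before compound addition, then exposed 18 h at 37 °C. Luciferase activity read by luminescence 30 min after One-Glo addition; decrease indicates antagonism.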

[20] = qHTS assay to identify small molecule agonists of the estrogen related receptor signaling pathway with the pleiotropic PPARgamma coactivator (PGC) (AID 1224823)
Method in brief: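 PGC/ERR reporter cells seeded 6 h, then exposed to compounds (23 nL in DMSO) for 18 h at 37 C. One-Glo luciferase luminescence read after 30 min at room temperature.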

Measured: Potency

Sequence of Luciferin 4-monooxygenase (Photinus pyralis) (P08659 whole entry, looked up): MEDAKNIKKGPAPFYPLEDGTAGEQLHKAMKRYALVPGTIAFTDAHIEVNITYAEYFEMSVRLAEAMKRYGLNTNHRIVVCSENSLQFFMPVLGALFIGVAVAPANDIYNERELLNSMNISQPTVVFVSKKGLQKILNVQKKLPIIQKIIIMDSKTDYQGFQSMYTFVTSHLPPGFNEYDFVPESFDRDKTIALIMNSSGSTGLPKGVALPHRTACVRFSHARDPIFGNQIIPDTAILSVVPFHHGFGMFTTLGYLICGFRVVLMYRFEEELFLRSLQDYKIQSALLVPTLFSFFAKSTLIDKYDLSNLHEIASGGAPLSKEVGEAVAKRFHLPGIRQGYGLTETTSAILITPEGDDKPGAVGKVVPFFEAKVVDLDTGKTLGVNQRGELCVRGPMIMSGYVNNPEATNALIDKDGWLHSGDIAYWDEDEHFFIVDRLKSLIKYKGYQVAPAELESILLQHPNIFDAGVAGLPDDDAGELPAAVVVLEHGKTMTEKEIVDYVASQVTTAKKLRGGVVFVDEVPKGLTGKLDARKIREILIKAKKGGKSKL
Sequence of Nuclear receptor subfamily 1 group I member 3 (Homo sapiens) (Q14994 whole entry, looked up): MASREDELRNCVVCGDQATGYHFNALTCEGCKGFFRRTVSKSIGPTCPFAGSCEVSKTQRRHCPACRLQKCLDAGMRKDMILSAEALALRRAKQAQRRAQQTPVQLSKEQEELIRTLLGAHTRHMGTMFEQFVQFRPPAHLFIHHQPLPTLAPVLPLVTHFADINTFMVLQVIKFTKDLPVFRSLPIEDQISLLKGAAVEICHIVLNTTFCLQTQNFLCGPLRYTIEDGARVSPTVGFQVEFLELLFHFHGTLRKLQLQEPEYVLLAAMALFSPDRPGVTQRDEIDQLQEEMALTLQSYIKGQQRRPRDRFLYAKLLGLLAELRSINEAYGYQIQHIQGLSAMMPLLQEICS
Sequence of Thyrotropin receptor (Homo sapiens) (P16473 whole entry, looked up): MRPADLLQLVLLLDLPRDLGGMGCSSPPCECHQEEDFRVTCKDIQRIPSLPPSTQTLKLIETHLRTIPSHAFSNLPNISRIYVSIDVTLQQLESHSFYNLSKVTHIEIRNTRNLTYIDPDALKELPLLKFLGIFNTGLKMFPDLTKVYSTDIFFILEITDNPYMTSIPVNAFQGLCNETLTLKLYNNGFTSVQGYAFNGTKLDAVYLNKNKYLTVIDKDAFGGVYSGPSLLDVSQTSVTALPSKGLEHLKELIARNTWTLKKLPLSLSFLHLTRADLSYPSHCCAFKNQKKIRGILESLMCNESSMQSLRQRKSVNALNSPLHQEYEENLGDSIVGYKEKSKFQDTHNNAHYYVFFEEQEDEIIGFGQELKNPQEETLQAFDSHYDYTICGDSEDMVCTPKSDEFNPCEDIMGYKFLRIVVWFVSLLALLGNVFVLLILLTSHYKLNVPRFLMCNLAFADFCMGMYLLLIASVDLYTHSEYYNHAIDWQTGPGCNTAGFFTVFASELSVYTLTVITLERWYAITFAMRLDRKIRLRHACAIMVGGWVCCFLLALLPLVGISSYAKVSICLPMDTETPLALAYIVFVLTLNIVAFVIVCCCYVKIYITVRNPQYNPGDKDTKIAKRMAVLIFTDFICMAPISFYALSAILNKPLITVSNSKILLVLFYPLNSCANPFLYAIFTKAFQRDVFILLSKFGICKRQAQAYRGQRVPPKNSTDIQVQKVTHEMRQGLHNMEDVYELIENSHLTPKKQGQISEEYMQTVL

CCC[CH2][Sn]([Cl])([Cl])[CH2]CCC
inactive: [8] | [10]
active: [1] 1.76 µM and 3.09 µM | [2] 13.9 µM and 27.3 µM | [3] 310 nM and 344 nM | [4] 981 nM and 1.09 µM | [5] 874 nM | [6] 874 nM and 864 nM | [7] 552 nM and 686 nM | [9] 196 nM and 96.9 nM

N#Cc1nn(-c2c(Cl)cc(C(F)(F)F)cc2Cl)c(N)c1S(=O)C(F)(F)F (stereo unspecified)
active: [4] 27.5 µM and 29.8 µM | [9] 7.74 µM and 21.1 µM
inactive: [1] | [2] | [11] | [12] | [6] | [7] | [8] | [13] | [10] | [14]

CCN(CC)C(=O)C(C)Oc1cccc2ccccc12 (stereo unspecified)
inactive and 30.6 µM (active): [14]
inactive: [1] | [2] | [12] | [6] | [7]
active: [8] 54.9 µM and 61.1 µM

COP(=S)(OC)SCn1nnc2ccccc2c1=O
active: [3] 60 µM | [12] 39.1 µM and 39.9 µM | [9] 61.1 µM
inactive: [1] | [2] | [5] | [6] | [7] | [10] | [14]

N#CC(c1ccccc1)c1ccccc1
not listed: [2] | [13] | [15] | [16] | [17] | [18] | [19] | [20]
inactive: all other assays above

CC(C)(c1ccccc1)c1ccc(O)c(C(C)(C)c2ccccc2)c1
inactive: [12] | [10]
active: [1] 13.7 µM and 15.5 µM | [2] 54 µM and 61.1 µM | [3] 27.1 µM and 27.3 µM | [4] 54 µM and 54.5 µM | [8] 7.7 µM | [9] 48.1 µM | [14] 54.5 µM

CCCCOCCOC(C)=O
inactive: [1] | [2] | [4] | [12] | [6] | [7] | [8] | [13] | [9] | [10] | [14]

C[N+](C)(C)C
inactive: [1] | [2] | [11] | [4] | [12] | [5] | [6] | [7] | [8] | [14]

c1ccc(C2CO2)cc1 (stereo unspecified)
inactive: [1] | [2] | [4] | [12] | [5] | [6] | [14]

CCC/C=N/O
inactive: [1] | [2] | [4] | [12] | [6] | [7] | [8] | [13]

NN=C(N)N
inactive: [1] | [2] | [15] | [16] | [4] | [12] | [5] | [6]

CCNc1nc(Cl)nc(NC(C)(C)C#N)n1
inactive: [1] | [2] | [4] | [12] | [5] | [6] | [7] | [8] | [13] | [14]

COP(=O)(NC(C)=O)SC (stereo unspecified)
inactive: [1] | [2] | [4] | [12] | [5] | [6] | [7] | [8] | [13]

O=S(=O)(O)C(F)(F)C(F)(F)C(F)(F)C(F)(F)C(F)(F)C(F)(F)C(F)(F)C(F)(F)F
inactive and 5.45 µM (active): [9]
inactive and 19.5 µM (active): [1]
active: [12] 75.8 µM and 71 µM
not listed: [3] | [5] | [7] | [8] | [11]
inactive: all other assays above

Cl
inactive: [1] | [2] | [4] | [5] | [6]

CC1CC(=O)O1 (stereo unspecified)
inactive: [1] | [2] | [3] | [11] | [4] | [12] | [6] | [14]

ClC(Cl)=C(Cl)C(Cl)=C(Cl)Cl
inactive: [1] | [2] | [3] | [11] | [4] | [12] | [6] | [13] | [14]

CCC[CH2][Sn]([Cl])([CH2]CCC)[CH2]CCC
inactive: [8]
active: [1] 1.1 µM | [2] 3.86 µM and 8.63 µM | [4] 2.17 µM and 1.22 µM | [12] 31.8 µM and 39.9 µM | [5] 546 nM and 545 nM | [6] 1.54 µM and 686 nM | [7] 244 nM and 386 nM | [13] 1.09 µM and 864 nM

O=C1C(Cl)=C(Cl)C(=O)c2ccccc21
active: [1] 12.3 µM and 17.4 µM | [2] 21.8 µM and 24.3 µM | [3] 21.8 µM and 19.3 µM | [4] 61.3 µM and 54.5 µM | [12] 5.66 µM and 5.64 µM | [9] 34.5 µM and 19.3 µM
inactive: [5] | [6] | [10]

C[C@]12CCC(=O)C=C1CC[C@@H]1[C@@H]2CC[C@@]2(C)[C@H]1CC[C@]2(C)O
active: [3] 43.6 µM
inactive: [1] | [11] | [15] | [16] | [4] | [12] | [6] | [7] | [8] | [14]

O=C(O)CF
inactive: [1] | [2] | [4] | [12] | [6] | [13] | [14]

CC1(C)C(C(=O)OC(C#N)c2cccc(Oc3ccccc3)c2)C1(C)C (stereo unspecified)
active: [8] 12.3 µM and 24.3 µM | [9] 27.5 µM
inactive: [1] | [3] | [11] | [4] | [12] | [6] | [7] | [13] | [10]

CC(C)Nc1ccc(Nc2ccccc2)cc1
inactive and 19.3 µM (active): [10]
active: [1] 19.4 µM and 21.9 µM | [4] 27.2 µM and 61.1 µM | [12] 31.6 µM and 35.6 µM | [6] 54.3 µM | [8] 13.6 µM and 27.3 µM | [13] 43.1 µM
inactive: [7]
54.3 µM (active) and inactive: [9]
